# Reference: PubChem BioAssay (NCATS)
# Records with an inconclusive call do not appear. Activity calls are given as the source filed them. Unless noted, the call rests on the fitted dose curve; in most records, active means well fitted curve in the direction sought with a large enough effect; inconclusive means small, poorly fitted or top-dose-only effect, or another doubt; inactive means no such curve, though single readings can be large; an effect the other way counts as inactive or inconclusive.
# Assays:
# [1] = qHTS profiling for inhibitors of Plasmodium falciparum (HB3) proliferation (AID 743324); details: Plasmodium falciparum HB3 blood-stage proliferation; at 28.7 µM (top of the series);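 further: 100% = DMSO vehicle wells and 0% = artemisinin-treated control wells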
# How it was run: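 SYBR Green fluorescence (485 ex/535 em) of lysed cultures, incubated overnight at room temperature in the dark, quantifies parasite DNA. Infected erythrocytes at 0.3% parasitemia and 2.5% hematocrit were exposed 72 h; values normalized to DMSO and 0.29 uM artemisinin controls.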
# [2] = target: Estrogen receptor (Homo sapiens) (UniProt P03372); experiment: qHTS assay for small molecule antagonists of estrogen receptor alpha signaling (AID 588513; active means well fitted curve in the direction sought with a large enough effect in the signal ratio, with a control signal flat, not every such curve was filed as active; the % refers to the signal ratio; further: on the % scale 0 is the no-effect control and ±100 the full control effect)
# How it was run: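 Beta-lactamase reporter, antagonist mode, HEK 293 GripTite cells; 0.5nM E2 stimulus, 18 h, 37 C; CCF4 dye 2 h RT; fluorescence. IC50 and efficacy from Hill fits, normalized to E2 and DMSO.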
# [3] = target: Glucocorticoid receptor (Homo sapiens) (UniProt P04150); experiment: qHTS assay for small molecule agonists of glucocorticoid receptor signaling (AID 588532; active means well fitted curve in the direction sought with a large enough effect in the signal ratio, with a control signal flat; the % refers to the signal ratio;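 further: 100% = dexamethasone at 0.1 µM and 0% = DMSO only wells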); details: HeLa MMTV-bla, beta-lactamase ratio, agonist, 18 h; stronger effect = higher value; percent of dexamethasone control, DMSO zero
# How it was run: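 Stimulation of a glucocorticoid response element-driven beta-lactamase gene was measured in HeLa cells. Responses were scaled between DMSO basal and 0.1 uM dexamethasone, then fitted for half-maximal stimulation.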
# [4] = target: Glucocorticoid receptor (Homo sapiens) (UniProt P04150); experiment: qHTS assay for small molecule antagonists of glucocorticoid receptor signaling (AID 588533; active means well fitted inhibition curve with a large enough effect in the signal ratio, with a control signal flat, not every such curve was filed as active; the % refers to the signal ratio;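 further: cells stimulated with 2 nM dexamethasone as agonist; on the % scale 0 is the no-effect control and ±100 the full control effect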)
# How it was run: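 Antagonist-mode qHTS: compound titrations added to GRE-bla HeLa cells, then dexamethasone 2 nM final; 18 h, 37 C. CCF4 FRET fluorescence normalized to dexamethasone and DMSO; IC50 from Hill fit.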
# [5] = target: Peroxisome proliferator-activated receptor gamma (Homo sapiens) (UniProt P37231); experiment: qHTS assay for small molecule agonists of peroxisome proliferator-activated receptor gamma signaling (AID 588536; active means well fitted curve in the direction sought with a large enough effect in the signal ratio, with a control signal flat, not every such curve was filed as active; the % refers to the signal ratio;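 further: 0% = DMSO basal wells and 100% = rosiglitazone at 2 µM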)
# How it was run: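 Cells were plated and held 6–6.5 h at 37 C, then compounds were added as a titration series. After a further 16 h, CCF4 dye was loaded for 2 h at room temperature and emission at 460/530 nm recorded.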
# [6] = target: Peroxisome proliferator-activated receptor gamma (Homo sapiens) (UniProt P37231); experiment: qHTS assay for small molecule antagonists of peroxisome proliferator-activated receptor gamma signaling (AID 588537; active means well fitted inhibition curve with a large enough effect in the signal ratio, with a control signal flat, not every such curve was filed as active; the % refers to the signal ratio;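 further: reporter cells co-stimulated with 50 nM rosiglitazone agonist during compound treatment; % of control where 0% means no effect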)
# How it was run: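 HEK293 cells, PPAR-gamma-UAS-bla, 3000/well. Pre-incubation 6-6.5 h, 37 C. Compound titration with rosiglitazone 50 nM final, 16 h. CCF4 dye, 2 h RT, dual-emission fluorescence.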
# [7] = target: Vitamin D3 receptor (Homo sapiens) (UniProt P11473); experiment: qHTS assay for small molecule antagonists of vitamin D receptor signaling (AID 588541; calls by dose curve;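 further: receptor activated by calcitriol during compound treatment; on the % scale 0 is the no-effect control and ±100 the full control effect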)
# How it was run: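 VDR-UAS-bla HEK293T cells (2000/well, 2% charcoal-stripped FBS) were treated with titrated compounds plus 1-alpha,25-dihydroxyvitamin D3 (50 nM or 3 nM final) for 16 h at 37 C. CCF4 beta-lactamase fluorescence was read; Hill fits gave IC50.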
# [8] = qHTS assay for small molecule agonists of retinoid X receptor alpha signaling (AID 588544; calls by dose curve;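 on activation: 0% = DMSO basal wells and 100% = reference agonist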); details: HEK293T RXRa-UAS-bla, beta-lactamase reporter, 18 h; 530 nm emission
# [9] = target: Retinoic acid receptor RXR-alpha (Homo sapiens) (UniProt P19793); experiment: as above
# [10] = qHTS assay for small molecule antagonists of retinoid X receptor alpha signaling (AID 588546; active means well fitted inhibition curve with a large enough effect in the signal ratio, with a control signal flat, not every such curve was filed as active; the % refers to the signal ratio;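 further: cells stimulated with 9-cis-retinoic acid as agonist; on the % scale 0 is the no-effect control and ±100 the full control effect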); details: HEK293T RXRa-UAS-bla, beta-lactamase ratio, antagonist mode; measured here: W530 green channel, cytotoxicity proxy
# How it was run: (§1)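 Beta-lactamase reporter inhibition, read as CCF4 fluorescence ratio (ex 405, em 460/530 nm) after 2 h at RT. HEK293T UAS-bla cells, 2500/well, were stimulated with 9-cis-RA at 500 or 100 nM final alongside test compound for 18 h at 37 C.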
# [11] = target: Retinoic acid receptor RXR-alpha (Homo sapiens) (UniProt P19793); experiment: as above; details: HEK293T RXRa-UAS-bla, beta-lactamase ratio, antagonist mode
# How it was run: as §1
# [12] = qHTS assay for small molecule agonists of the antioxidant response element (ARE) signaling pathway (AID 651741; active means well fitted activation curve with a large enough effect in the signal ratio; the % refers to the signal ratio; further: potency means the concentration at half of the fitted maximal effect)
# How it was run: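 Beta-lactamase reporter expression driven by the antioxidant response element in HepG2 cells was detected by fluorescence with LiveBLAzer B/G FRET substrate (2 h, room temperature) following 16 h compound treatment at 37 C.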
# [13] = qHTS assay for environmental chemicals that activate the Aryl hydrocarbon Receptor (AhR) signaling pathway (AID 651777); details: 1A2-DRE human hepatoma cells, luciferase, 24 h; activation: stronger effect = higher value; further: potency means the concentration at half of the fitted maximal effect; nearly all actives have a fitted effect of over 15% in size
# How it was run: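 Human hepatoma 1A2-DRE cells stably carrying a DRE/CYP1A2 promoter–luciferase reporter, 1,200 cells/well, exposed to compound 24 hr at 37 C. Luciferase read by One-Glo luminescence after 30 min at room temperature; increased signal marks AhR activation.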
# [14] = target: Peroxisome proliferator-activated receptor alpha (Homo sapiens) (UniProt Q07869); experiment: qHTS assay for small molecule agonists of the peroxisome proliferator-activated receptor alpha (PPARalpha) signaling pathway (AID 651778); details: PathHunter PPARalpha complementation, chemiluminescence, 6 h; stronger effect = higher value; further: % of control where 0% means no effect
# How it was run: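 Cells plated at 2,000/well and held overnight at 37 C, 5% CO2, then compound added by pin tool for 6 hr; after PathHunter detection reagent and 60 min at room temperature, chemiluminescence from enzyme complementation was read.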
# [15] = qHTS assay for small molecule agonists of the antioxidant response element (ARE) signaling pathway measured by Nrf2-dependant transcriptional activity - cell viability counter screen (AID 720653; active means well fitted curve in the direction sought with a large enough effect in the repeat runs; an effect the other way counts as inactive or inconclusive; further: on the % scale 0 is the no-effect control and ±100 the full control effect); details: ARE-bla HepG2 viability, CellTiter-Glo ATP luminescence, 16 h; max response: stronger effect = lower value
# How it was run: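 ARE-bla HepG2 cells (2,000/well) rested 5 hrs at 37C/5% CO2, then exposed to compounds in DMSO for 16 hrs. Viability was read in the same wells as intracellular ATP by luminescence, 30 min at room temperature after reagent addition.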
# [16] = qHTS assay for cell viability of HEK293 cells (AID 743288); details: ATP luminescence (CellTiter-Glo), 18 h; max response: stronger effect = lower value; further: on the % scale 0 is the no-effect control and ±100 the full control effect; nearly all actives have a fitted effect of over 50% in size
# How it was run: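 ATP luminescence (CellTiter-Glo) reports metabolically competent cell number after parental HEK293 cells, 2,000/well, were treated with DMSO-dissolved compounds for 18 h at 37 C; reagent incubation 30 min, room temperature.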
# [17] = qHTS assay for cell viability of the p53RE-bla HCT-116 cell line (AID 743292); further: on the % scale 0 is the no-effect control and ±100 the full control effect; nearly all actives have a fitted effect of over 55% in size
# How it was run: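 CellSensor p53RE-bla HCT-116 cells (4,000/well) pre-incubated 5 h at 37 C, then exposed to compounds in DMSO for 16 h at 37 C. Viability read as ATP content by CellTiter-Glo luminescence after 30 min at room temperature.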
# [18] = target: Rap guanine nucleotide exchange factor 4 (Homo sapiens) (UniProt Q8WZA2); experiment: Confirmatory qHTS for antagonist of cAMP-regulated guanine nucleotide exchange factor 4 (EPAC2) (AID 1645885); further: potency means the concentration at half of the fitted maximal effect; nearly all actives have a fitted effect of over 25% in size
# [19] = target: Lysosomal alpha-glucosidase (Homo sapiens) (UniProt P10253); experiment: Confirmation of Inhibitors and Activators of Purified Human alpha-Glucosidase (AID 2115; active means well fitted curve in either direction with a large enough effect)
# How it was run: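 Fluorogenic 4-MU-substrate hydrolysis (400 uM substrate, 4 nM human enzyme) over 20 min at room temperature, pH 5.0 citrate buffer plus 0.005% Tween-20; NaOH/glycine stop, then ex 365/em 440 nm read. Titration up to 77 uM; Hill-equation AC50, normalized to no-enzyme and full-activity controls.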
# [20] = target: Glutathione peroxidase 1 (Homo sapiens) (UniProt P07203); experiment: Primary qHTS Assay for Inhibitors of Recombinant Selenoprotein Glutathione Peroxidase 1 (GPX1) (AID 1845191); further: nearly all actives have a fitted effect of over 65% in size
# How it was run: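 GPX1 10 nM, GR 100 nM, GSH 1 mM, NADPH 0.5 mM, CHP 0.5 mM (final). 30-min cpd preincubation, RT. Ex340/Em450 read t=0, t=15 min.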
# Chain of Glucocorticoid receptor (Homo sapiens) (P04150 whole entry, looked up): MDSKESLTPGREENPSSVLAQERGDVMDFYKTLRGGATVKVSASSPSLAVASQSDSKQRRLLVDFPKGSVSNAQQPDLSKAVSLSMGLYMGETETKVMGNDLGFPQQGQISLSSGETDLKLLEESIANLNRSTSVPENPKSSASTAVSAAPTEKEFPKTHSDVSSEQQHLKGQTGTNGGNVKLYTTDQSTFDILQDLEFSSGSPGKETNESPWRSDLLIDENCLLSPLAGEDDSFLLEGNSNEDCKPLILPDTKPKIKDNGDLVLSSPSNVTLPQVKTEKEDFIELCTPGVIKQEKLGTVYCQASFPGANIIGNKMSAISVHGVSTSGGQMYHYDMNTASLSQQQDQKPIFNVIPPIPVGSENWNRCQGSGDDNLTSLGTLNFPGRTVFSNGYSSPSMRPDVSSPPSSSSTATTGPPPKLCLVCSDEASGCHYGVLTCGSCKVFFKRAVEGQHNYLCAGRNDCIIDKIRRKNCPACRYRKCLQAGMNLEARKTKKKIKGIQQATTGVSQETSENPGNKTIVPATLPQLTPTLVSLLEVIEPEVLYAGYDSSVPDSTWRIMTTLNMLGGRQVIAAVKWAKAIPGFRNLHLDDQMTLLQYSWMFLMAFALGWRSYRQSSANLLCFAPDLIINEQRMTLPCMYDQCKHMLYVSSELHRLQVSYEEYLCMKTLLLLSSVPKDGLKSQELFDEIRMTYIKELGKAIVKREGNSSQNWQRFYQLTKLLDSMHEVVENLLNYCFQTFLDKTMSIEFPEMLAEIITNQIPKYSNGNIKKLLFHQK
# Chain of Peroxisome proliferator-activated receptor gamma (Homo sapiens) (P37231 whole entry, looked up): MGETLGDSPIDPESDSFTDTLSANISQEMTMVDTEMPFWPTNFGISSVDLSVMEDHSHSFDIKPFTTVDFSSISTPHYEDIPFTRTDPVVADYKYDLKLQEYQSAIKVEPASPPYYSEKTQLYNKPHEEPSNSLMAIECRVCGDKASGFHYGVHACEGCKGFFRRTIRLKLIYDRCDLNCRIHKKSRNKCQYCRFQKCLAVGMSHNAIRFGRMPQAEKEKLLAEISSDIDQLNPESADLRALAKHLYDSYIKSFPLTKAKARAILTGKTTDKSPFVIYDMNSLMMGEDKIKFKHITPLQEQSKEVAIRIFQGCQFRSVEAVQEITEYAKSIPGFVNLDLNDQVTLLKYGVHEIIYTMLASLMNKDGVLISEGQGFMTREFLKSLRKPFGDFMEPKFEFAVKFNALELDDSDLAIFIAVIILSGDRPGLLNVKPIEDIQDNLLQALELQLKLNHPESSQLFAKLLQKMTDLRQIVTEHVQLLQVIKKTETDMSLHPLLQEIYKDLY
# Chain of Retinoic acid receptor RXR-alpha (Homo sapiens) (P19793 whole entry, looked up): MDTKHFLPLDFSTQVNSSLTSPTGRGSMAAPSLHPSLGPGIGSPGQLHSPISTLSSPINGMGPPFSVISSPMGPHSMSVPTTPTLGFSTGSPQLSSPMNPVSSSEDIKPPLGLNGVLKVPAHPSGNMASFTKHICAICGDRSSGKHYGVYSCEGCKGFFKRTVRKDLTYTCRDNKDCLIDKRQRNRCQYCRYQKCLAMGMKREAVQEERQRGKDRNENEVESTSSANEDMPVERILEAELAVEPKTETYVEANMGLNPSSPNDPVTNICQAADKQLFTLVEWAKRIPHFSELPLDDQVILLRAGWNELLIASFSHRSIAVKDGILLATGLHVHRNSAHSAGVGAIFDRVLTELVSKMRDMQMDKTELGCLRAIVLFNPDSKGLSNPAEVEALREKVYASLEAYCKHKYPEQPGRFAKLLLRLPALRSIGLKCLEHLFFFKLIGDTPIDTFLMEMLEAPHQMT
# Chain of Estrogen receptor (Homo sapiens) (P03372 whole entry, looked up): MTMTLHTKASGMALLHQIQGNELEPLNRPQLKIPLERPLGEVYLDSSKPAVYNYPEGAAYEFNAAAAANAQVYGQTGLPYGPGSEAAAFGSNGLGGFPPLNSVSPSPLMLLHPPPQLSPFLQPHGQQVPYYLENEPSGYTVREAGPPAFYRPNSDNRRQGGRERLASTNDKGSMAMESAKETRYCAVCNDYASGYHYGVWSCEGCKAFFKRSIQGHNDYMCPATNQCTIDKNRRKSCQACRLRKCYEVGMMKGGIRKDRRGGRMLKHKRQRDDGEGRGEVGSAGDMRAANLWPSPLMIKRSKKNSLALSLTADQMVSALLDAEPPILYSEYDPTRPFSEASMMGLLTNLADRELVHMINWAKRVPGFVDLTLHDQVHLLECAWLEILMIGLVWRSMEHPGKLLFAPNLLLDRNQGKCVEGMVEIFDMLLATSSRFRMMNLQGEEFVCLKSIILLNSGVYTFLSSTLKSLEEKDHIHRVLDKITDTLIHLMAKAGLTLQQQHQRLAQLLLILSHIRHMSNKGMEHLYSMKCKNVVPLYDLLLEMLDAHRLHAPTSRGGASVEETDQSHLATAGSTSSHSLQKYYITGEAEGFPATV
# Chain of Vitamin D3 receptor (Homo sapiens) (P11473 whole entry, looked up): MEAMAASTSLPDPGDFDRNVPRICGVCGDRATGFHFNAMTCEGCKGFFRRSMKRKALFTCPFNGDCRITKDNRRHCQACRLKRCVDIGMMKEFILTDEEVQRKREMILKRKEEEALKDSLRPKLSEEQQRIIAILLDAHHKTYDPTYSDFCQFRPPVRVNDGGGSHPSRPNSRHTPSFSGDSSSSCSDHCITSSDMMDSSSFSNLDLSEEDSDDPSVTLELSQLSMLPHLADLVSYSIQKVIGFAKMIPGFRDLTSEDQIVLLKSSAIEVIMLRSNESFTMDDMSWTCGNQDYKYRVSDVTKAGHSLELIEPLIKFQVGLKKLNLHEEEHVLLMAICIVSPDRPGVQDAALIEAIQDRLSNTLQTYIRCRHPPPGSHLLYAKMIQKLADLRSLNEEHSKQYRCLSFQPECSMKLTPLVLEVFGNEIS
# Chain of Rap guanine nucleotide exchange factor 4 (Homo sapiens) (Q8WZA2 whole entry, looked up): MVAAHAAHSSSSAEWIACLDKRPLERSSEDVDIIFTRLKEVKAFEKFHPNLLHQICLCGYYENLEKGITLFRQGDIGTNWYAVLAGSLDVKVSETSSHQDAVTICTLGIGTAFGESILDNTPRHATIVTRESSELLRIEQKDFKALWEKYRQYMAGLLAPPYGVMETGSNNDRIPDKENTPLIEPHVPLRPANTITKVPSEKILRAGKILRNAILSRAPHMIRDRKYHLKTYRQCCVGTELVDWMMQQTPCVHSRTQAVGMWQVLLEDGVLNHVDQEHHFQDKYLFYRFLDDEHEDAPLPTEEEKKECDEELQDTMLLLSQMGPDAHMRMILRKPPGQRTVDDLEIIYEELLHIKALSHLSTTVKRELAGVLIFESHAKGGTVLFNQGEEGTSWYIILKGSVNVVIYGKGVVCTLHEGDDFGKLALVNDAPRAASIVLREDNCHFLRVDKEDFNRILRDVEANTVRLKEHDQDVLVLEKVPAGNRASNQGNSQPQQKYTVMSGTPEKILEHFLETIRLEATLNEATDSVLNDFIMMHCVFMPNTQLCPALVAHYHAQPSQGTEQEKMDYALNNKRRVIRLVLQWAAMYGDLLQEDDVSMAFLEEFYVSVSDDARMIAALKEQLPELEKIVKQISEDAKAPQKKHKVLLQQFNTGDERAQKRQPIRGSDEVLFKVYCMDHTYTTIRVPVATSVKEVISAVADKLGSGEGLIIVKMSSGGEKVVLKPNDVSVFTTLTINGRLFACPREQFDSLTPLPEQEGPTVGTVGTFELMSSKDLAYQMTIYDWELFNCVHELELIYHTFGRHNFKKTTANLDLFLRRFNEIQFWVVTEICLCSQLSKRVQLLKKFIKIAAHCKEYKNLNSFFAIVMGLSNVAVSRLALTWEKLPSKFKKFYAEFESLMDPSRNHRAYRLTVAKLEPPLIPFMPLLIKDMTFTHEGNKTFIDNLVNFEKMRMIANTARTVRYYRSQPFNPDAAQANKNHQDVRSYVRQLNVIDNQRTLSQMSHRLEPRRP
# Chain of Glutathione peroxidase 1 (Homo sapiens) (P07203 whole entry, looked up): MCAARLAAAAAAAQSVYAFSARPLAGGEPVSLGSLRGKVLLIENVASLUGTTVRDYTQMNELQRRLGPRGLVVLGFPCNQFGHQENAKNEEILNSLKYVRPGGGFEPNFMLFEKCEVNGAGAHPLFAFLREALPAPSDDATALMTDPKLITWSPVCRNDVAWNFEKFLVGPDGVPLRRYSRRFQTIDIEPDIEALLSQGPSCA
# Chain of Peroxisome proliferator-activated receptor alpha (Homo sapiens) (Q07869 whole entry, looked up): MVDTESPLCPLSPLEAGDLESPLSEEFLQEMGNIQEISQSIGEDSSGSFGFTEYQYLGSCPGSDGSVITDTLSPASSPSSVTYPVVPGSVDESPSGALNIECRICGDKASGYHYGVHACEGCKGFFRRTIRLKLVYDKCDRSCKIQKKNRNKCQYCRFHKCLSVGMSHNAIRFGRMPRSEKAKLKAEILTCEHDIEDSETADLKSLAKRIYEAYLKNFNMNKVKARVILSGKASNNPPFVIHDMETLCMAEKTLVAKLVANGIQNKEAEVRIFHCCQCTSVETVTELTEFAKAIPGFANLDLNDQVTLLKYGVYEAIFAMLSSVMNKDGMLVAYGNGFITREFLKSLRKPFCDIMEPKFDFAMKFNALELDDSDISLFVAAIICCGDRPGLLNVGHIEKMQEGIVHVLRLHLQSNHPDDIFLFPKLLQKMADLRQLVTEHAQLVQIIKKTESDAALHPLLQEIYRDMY
smiles,measurement,setting,value
CCCCC[C@H]1C(=O)O[C@H](C)[C@H](NC(=O)c2cccc(NC=O)c2O)C(=O)O[C@@H](C)[C@@H]1OC(=O)CC(C)C,"remaining proliferation (% of control), lower = more inhibition",[1],6.18%
Cc1ccc2cc3c(ccc4ccccc43)c3c2c1CC3,Potency,[2],inactive
same,activation,[3],4.51% (inactive)
same,Potency,[4],inactive
same,outcome,[5],inactive
same,Potency,[6],inactive
same,outcome,[7],inactive
same,max response,[8],0.698%
same,outcome,[9],inactive
same,max response,[10],24.7%
same,max response,[11],-30.8% (inactive)
same,Potency,[12],2.17 µM (active)
same,Potency,[13],8.91 µM (active)
same,max response,[14],-0.967% (inactive)
same,max response,[15],-7.15% (inactive)
same,max response,[16],-7.81% (inactive)
same,outcome,[17],inactive
O=C1CS[C@@H](c2ccccc2Cl)c2cc(Cl)ccc2N1,Potency,[18],49.4 µM (active)
O[C@H]1[C@H](O)[C@@H](O)CN2CC[C@H](O)[C@H]12,outcome,[19],inactive
CN(C(=O)Cc1ccccc1)[C@H](CN1CCCC1)c1ccccc1,Potency,[20],inactive
